Assay results taken from PubChem BioAssay (NCATS).
Records with an inconclusive call do not appear. Calls of active or inactive are those of the source. The call rests on the fitted dose curve; in most records, active means well fitted curve in the direction sought with a large enough effect; inconclusive means small, poorly fitted or top-dose-only effect, or another doubt; inactive means no such curve, though single readings can be large; an effect the other way counts as inactive or inconclusive.

How the values were obtained:
[1] = qHTS Screen of the MIPE 4.0 Collection Against Ewings Sarcoma (TC71) (AID 1259253); conditions: TC71 Ewing sarcoma viability, CellTiter-Glo, 48 h; series mostly up to 45.8 µM; further: nearly all actives have a fitted effect of over 40% in size; further: potency means the concentration at half of the fitted maximal effect
Summary of the method: (§1)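 CellTiter-Glo luminescence after 48 h compound exposure (titration) gave viability; percent activity used DMSO-treated cells as no inhibition and medium-only wells as full inhibition. Cells grown in RPMI/5% FBS, dosed 4 h post-seeding.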

[2] = qHTS Screen of the MIPE 4.0 Collection Against Ewings Sarcoma (EW8) (AID 1259255); conditions: EW8 Ewing sarcoma viability, CellTiter-Glo, 48 h; series mostly up to 45.8 µM; further: nearly all actives have a fitted effect of over 35% in size; further: potency means the concentration at half of the fitted maximal effect
Summary of the method: as §1

[3] = Identifying Small Molecule Inhibitors of Pancreatic Cancer Stem Cells (A2780, Spheroid) (AID 1259357); conditions: Potency: A2780 spheroid viability; series mostly up to 46.1 µM;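 further: compound exposure lasted 48 h before the ATP luminescence read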; further: potency means the concentration at half of the fitted maximal effect
Summary of the method: (§2)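 Spheroids grown 14 days in stem cell media on hydrogel-coated nonadherent plates; 2D lines seeded directly. Compounds added after 4 h attachment, 48 h at 37C, 5% CO2; CellTiter-Glo luminescence normalized to DMSO (no inhibition) and no-cell wells (full inhibition).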

[4] = Identifying Small Molecule Inhibitors of Pancreatic Cancer Stem Cells (SN12C, Adherent) (AID 1259358); conditions: viability/growth inhibition; series mostly up to 46.1 µM;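 further: cell survival measured after 48 h of compound exposure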
Summary of the method: (§3)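 Cytotoxicity read by CellTiter-Glo luminescence after 48 h compound exposure at 37C; percent activity scaled between DMSO-treated cells and cell-free wells. Spheroid formats used cells pre-formed 14 days in stem cell media on hydrogel.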

[5] = Identifying Small Molecule Inhibitors of Pancreatic Cancer Stem Cells (SN12C, Spheroid) (AID 1259360); conditions: Potency: SN12C spheroid viability; series mostly up to 46.1 µM; further: potency means the concentration at half of the fitted maximal effect
Summary of the method: as §2

[6] = Identifying Small Molecule Inhibitors of Pancreatic Cancer Stem Cells (A278, Adherent) (AID 1259361); conditions: series mostly up to 46.1 µM; further: nearly all actives have a fitted effect of over 35% in size
Summary of the method: as §3

[7] = Identifying Small Molecule Inhibitors of Pancreatic Cancer Stem Cells (Panc1, Adherent) (AID 1259362); conditions: Potency: viability; series mostly up to 46.1 µM; further: potency means the concentration at half of the fitted maximal effect
Summary of the method: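 Endpoint: ATP-based luminescence, 48 h drug exposure. Bortezomib at 9.2 uM final as full-kill control; DMSO vehicle as negative control; activity normalized between vehicle and cell-free wells.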

[8] = qHTS Screen of the MIPE 4.0 Collection Against Ewings Sarcoma (TC32) (AID 1259256); conditions: TC32 Ewing sarcoma viability, CellTiter-Glo, 48 h; series mostly up to 45.8 µM; further: nearly all actives have a fitted effect of over 45% in size; further: potency means the concentration at half of the fitted maximal effect
Summary of the method: as §1

[9] = Identifying Small Molecule Inhibitors of Pancreatic Cancer Stem Cells (Panc1, Spheroid) (AID 1259359); conditions: Panc1 spheroid cancer stem cell viability; series mostly up to 46.1 µM;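 further: potency means the concentration at half of the fitted maximal effect; compound exposure lasted 48 h before reading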
Excerpt: Progenitor-like cancer cells, often referred to as cancer stem cells (CSC), are believed to be the drivers of therapeutic resistance and rapid recurrence. CSCs are postulated to reside in specific niches characterized by low oxygen tension, limited nutrient supply, and high redox load. Selectively targeting CSC, alone or in combination with cytotoxic agents, as a means to produce durable remissions is an appealing concept. Modeling these cells in in vitro setting is an important step in finding new therapies and/or targets. Multiple reports highlight that forcing cells in culture into 3-dimensionaly architectures (spheroids) re-establishes key progenitor-like transcriptional signatures. Pancreatic cancer is among the diseases with the most dismal outlook which is driven, largely, by recurance following front-line therapies. […] In hopes of deriving new insight into the targeting of these pancreatic CSCs we examined three established pancreatic cancer cell lines in cytotoxicity assays versus a collection of approved and investigational drugs. Importantly, we screened these lines as traditional monolayer (2D) and spheroid (3D) formats to gain an appreciation of agents with differential activity.
Multicellular tumor spheroids from Panc1, MiaPaCa-2, and the primary low-passage tissue culture line SB.06 were seeded in stem cell media (SCM) in nonadherent 6-well plates coated with hydrogel (Corning Life Sciences, Chelmsford, Mass) and pancreatic spheres generated for 14 days before screening. Cells were seeded into 1536-well solid-bottom white tissue culture treated Greiner Bio One Plates (789173-F) using a MultiDrop Combi (Thermofisher Scientific) dispenser and a small sterile cassette. One column was media alone to be used as a :"no cells" control. The plates were then covered with sterilized stainless steel gasketed lids from Kalypsys. After allowing cells to attach for 4 hours, 23 nL of test compound or control (negative control DMSO and positive control 9.2 uM Bortezomib-final) were added from a 1536-well polypropylene compound source plate to each well using a 1536 head pin tool from Kalypsys. Cells were then incubated for 48 hours at 37C, 95% relative humidity and 5% CO2. After 48 hours, plates were removed from the incubator and 3 uL of CellTiter-Glo (Promega) was added using an Aurora Flying Reagent Dispenser Bioraptor. Plates were incubated at room temperature for 10 minutes prior to reading the luminescence on the Viewlux (PerkinElmer). The relative luciferase units are used to calculate the percent activity using the activity of DMSO in the cells and no cells columns for normalization of no inhibition and full inhibition respectively.

[10] = qHTS assay to identify small molecule inhibitors of chordoma cells - UCH-1 (AID 1259355); conditions: UCH-1 chordoma viability, CellTiter-Glo, 48 h, combination, with auranofin plus four topoisomerase inhibitors; series mostly up to 46.1 µM; further: nearly all actives have a fitted effect of over 55% in size
Summary of the method: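 800 cells/well, overnight attach; compounds pinned at 15 concs, then auranofin/camptothecin/doxorubicin/rubitecan/topotecan combo added; 48hr 37 C, 5% CO2; CellTiter-Glo, 30min RT, luminescence.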

SMILES: COc1cccc(OC)c1-c1cc(C(=O)NC2(C(=O)O)C3CC4CC(C3)CC2C4)nn1-c1ccnc2cc(Cl)ccc12 (stereo unspecified)
- Potency [1]: inactive
- Potency [2]: inactive
- Potency [3]: inactive
- Potency [4]: inactive
- Potency [5]: inactive
- IC50 (viability decrease) [6]: 20.9 µM (active)
- Potency [7]: inactive

SMILES: CON(C)C(=O)N1N=C(c2cc(F)ccc2F)S[C@]1(CCCN)c1ccccc1
- Potency [1]: inactive
- Potency [2]: inactive
- Potency [8]: inactive

SMILES: O=c1[nH]c(=O)n([C@H]2C[C@@H](O)[C@@H](CO)O2)cc1C(F)(F)F
- Potency [1]: 1.87 µM (active)
- Potency [2]: 3.32 µM (active)
- Potency [8]: 1.32 µM (active)

SMILES: CNC(=O)c1cc(Oc2ccc(NC(=O)Nc3ccc(Cl)c(C(F)(F)F)c3)c(F)c2)ccn1
- Potency [1]: 20.9 µM (active)
- Potency [2]: 20.9 µM (active)
- Potency [8]: 20.9 µM (active)
- Potency [9]: 20.9 µM (active)
- Potency [5]: 18.7 µM (active)
- IC50 (viability decrease) [6]: 16.6 µM (active)
- Potency [7]: 20.9 µM (active)

SMILES: Cc1nc(C(=O)NCC(=O)O)c(O)c2ccc(Oc3ccccc3)cc12
- Potency [1]: inactive
- Potency [2]: inactive
- Potency [8]: inactive

SMILES: CCN(CC)CCCCNc1nc2cc(Cl)c(Cl)cc2nc1-c1ccc(-c2cccs2)s1
- Potency [1]: 23.5 µM (active)
- Potency [2]: 23.5 µM (active)
- Potency [8]: 18.7 µM (active)
- IC50 (viability decrease) [6]: 23.5 µM (active)

SMILES: N[C@@H](CC(=O)N1CCn2c(nnc2C(F)(F)F)C1)Cc1cc(F)c(F)cc1F
- Potency [1]: 16.6 µM (active)
- Potency [2]: 18.7 µM (active)
- Potency [8]: 23.5 µM (active)

SMILES: CC1(C)C(N(O)C(=O)Nc2ccc(Cl)cc2)N(c2ccc(Cl)cc2)C(=O)N1CC(=O)NN=CC=Cc1ccc([N+](=O)[O-])o1 (stereo unspecified)
- Potency [1]: 18.7 µM (active)
- Potency [2]: 14.8 µM (active)
- Potency [8]: 18.7 µM (active)

SMILES: O=C(O)C1=CC(O)C(O)[C@H](O)C1 (stereo partly specified)
- Potency [1]: inactive
- Potency [2]: inactive
- Potency [8]: inactive

SMILES: Cc1cc2nc3c(=O)[nH]c(=O)nc-3n(CC(O)C(O)C(O)CO)c2cc1C (stereo unspecified)
- Potency [1]: 26.4 µM (active)
- Potency [2]: inactive
- outcome [10]: inactive

SMILES: CC(C)CNc1ccnc(NCc2csc(-c3ccccc3)n2)n1
- Potency [1]: 9.35 µM (active)
- Potency [2]: 18.7 µM (active)
- Potency [8]: 14.8 µM (active)

SMILES: O=C1NC(=O)C(=Cc2ccc(-c3ccc(F)cc3O)o2)S1
- Potency [1]: 23.5 µM (active)
- Potency [2]: 18.7 µM (active)
- Potency [8]: 23.5 µM (active)

SMILES: O=C(c1ccc(C=Cc2n[nH]c3ccccc23)cc1)N1CCNCC1
- Potency [1]: 1.66 µM (active)
- Potency [2]: 0.662 µM (active)
- Potency [8]: 0.743 µM (active)

SMILES: NC(=O)c1ncn([C@@H]2O[C@H](CO)[C@@H](O)[C@@H]2O)n1
- Potency [1]: inactive
- Potency [2]: inactive
- Potency [8]: inactive

SMILES: CCN(CCO)CCCOc1ccc2c(Nc3cc(CC(=O)Nc4cccc(F)c4)[nH]n3)ncnc2c1
- Potency [1]: 0.166 µM (active)
- Potency [2]: 0.0833 µM (active)
- Potency [8]: 0.059 µM (active)

SMILES: O=C(Nc1ccc(OC(F)(F)F)cc1)c1sccc1NCc1ccnc2ccccc12
- Potency [1]: 16.6 µM (active)
- Potency [2]: 18.7 µM (active)
- Potency [8]: 18.7 µM (active)
- Potency [5]: 23.5 µM (active)
- IC50 (viability decrease) [6]: 20.9 µM (active)

SMILES: CC(C)CN(C[C@@H](O)[C@H](Cc1ccccc1)NC(=O)O[C@H]1CO[C@H]2OCC[C@H]21)S(=O)(=O)c1ccc(N)cc1
- Potency [1]: 3.72 µM (active)
- Potency [2]: 1.32 µM (active)
- outcome [10]: inactive

SMILES: Nc1ccc(-c2ccc3ncc4ccc(=O)n(-c5cccc(C(F)(F)F)c5)c4c3c2)cn1
- Potency [1]: 0.0083 µM (active)
- Potency [2]: 0.0066 µM (active)
- Potency [3]: 743 nM (active)
- Potency [4]: inactive

SMILES: C[C@@H]1C[C@H]2[C@@H]3CCC4=CC(=O)C=C[C@]4(C)[C@@]3(F)[C@@H](O)C[C@]2(C)[C@@]1(O)C(=O)CO
- Potency [1]: inactive
- Potency [2]: inactive
- Potency [8]: inactive

SMILES: CN(C)CCN(C)C(=O)c1ccc(NC(=O)Nc2ccc(-c3nc(N4CCOCC4)c4ccn(CC(F)(F)F)c4n3)cc2)cc1
- Potency [1]: 0.0743 µM (active)
- Potency [2]: 0.0209 µM (active)
- Potency [3]: 418 nM (active)
- Potency [9]: 6.62 µM (active)
- Potency [5]: 0.264 µM (active)
- IC50 (viability decrease) [6]: 0.0418 µM (active)
- Potency [7]: 14.8 µM (active)

SMILES: CC[C@H](CC#N)OC(=O)N[C@@H](C)c1cccc(NC(=O)Nc2ccc(-c3cnco3)c(OC)c2)c1
- Potency [1]: 0.469 µM (active)
- Potency [2]: 0.469 µM (active)
- Potency [8]: 0.469 µM (active)

SMILES: O=C(O)Cc1cccc(OCCCN(Cc2cccc(C(F)(F)F)c2Cl)CC(c2ccccc2)c2ccccc2)c1
- Potency [1]: 20.9 µM (active)
- Potency [2]: 20.9 µM (active)
- Potency [8]: 20.9 µM (active)
- Potency [4]: inactive

SMILES: CCCCCCOC(=O)N=C(N)c1ccc(NCc2nc3cc(C(=O)N(CCC(=O)OCC)c4ccccn4)ccc3n2C)cc1
- Potency [1]: 20.9 µM (active)
- Potency [2]: 8.33 µM (active)
- Potency [8]: 7.43 µM (active)
